Each structure is given as a SMILES string. Hit rate of the full screen: of about 290,000 compounds, about 3,300 (1.1%) were called active. No stated cut-off is given here; in the data, active means binding response below about 67% or above about 130%; inconclusive means no clear call, values can overlap the other calls; inactive means in between. For the sample, actives were picked, then their nearest neighbours and some compounds at random.

This assay deals with Mitogen-activated protein kinase kinase kinase 2 (Homo sapiens) (UniProt Q9Y2U5). Nature of the assay: modulators of MEK5 binding to wildtype MEKK2, primary screen, biochemical, multiplex bead flow cytometry, Alexa488-MEK5 (AID 1531). The following applies: Alexa488-MEK5 binding to MEKK2 WT, at 10 µM, actives lie on both sides. On the technique in general: Flow cytometry measures light scatter and fluorescence of single cells or particles in a stream.
Regarding `COc1ccc(N2CCN(CCNC(=O)Nc3cc(Cl)ccc3Cl)CC2)cc1`, the binding response (% of control) was 113% (inactive). On to `O=C(CN1C(=O)c2cccnc2Oc2ccc(Cl)cc21)NCCc1ccccc1`, for which the binding response (% of control) is 101% (inactive).

Consider `Cc1cccc(C(=O)OC(C)CN2CCN(C)CC2)c1` (centres undefined), for which the binding response (% of control) is 97% (inactive). On to `CCCCOc1ccc(C(=O)NCc2ccncc2)cc1`, for which the binding response (% of control) is 111% (inactive). In the case of `CCCC1=Nc2cc(C(=O)NCCN3CCCC3)ccc2Sc2ccccc21` it was 142% (active); in that of `Cc1cccc(C)c1OCC(O)CN1CCCCC1` (centres undefined), 94% (inactive); in that of `COc1ccc(CN2[C@@H](CC(=O)O)c3cc(F)ccc3S2(=O)=O)cc1`, 84% (inactive). In the case of `O=C(Nc1ccc(Cl)c(Cl)c1)c1ccccc1NC(=O)C1CC=CCC1C(=O)O` (centres undefined) it was 104% (inactive); in that of `CCc1ccc(-c2nn(-c3ccccc3)cc2CSC(=N)N)cc1`, 140% (active); in that of `CC1(C)Cc2c(sc(NC(=O)C(=O)N3CCOCC3)c2C#N)CO1`, 95% (inactive). In the case of `CN(CCc1ccccc1)c1ccc([N+](=O)[O-])cn1` it was 102% (inactive). Regarding `COc1ccc(-c2noc(C(C)NS(=O)(=O)c3ccc(NC(C)=O)cc3)n2)cc1` (centres undefined), the binding response (% of control) was 95% (inactive). On to `Cc1cccc2sc(N(CCCN(C)C)C(=O)CCS(=O)(=O)c3ccccc3)nc12`, for which the binding response (% of control) was 119% (inactive). For `Cc1ccc(NS(=O)(=O)c2cc3c(cc2C)NC(=O)CO3)cc1`, the binding response (% of control) is 98% (inactive). In the case of `CC(=O)N1CC(=O)N(CC(=O)Nc2ccc(Br)cc2)C1=S` it was 97% (inactive); in that of `CC(=O)N(C)c1ccc(NC(=O)C(F)(F)F)cc1`, -2% [inhibitor] (active). The figure for `OCC[C@H]1C[C@H](O)[C@@H](O)[C@]2(CCCCO2)O1` is 98% (inactive); for `O=C(COc1ccc([N+](=O)[O-])cc1)Nc1ccc(N2CCCC2)cc1` it is 103% (inactive). Take `CC1CCN(c2ccc([N+](=O)[O-])cc2C(N)=O)CC1`: the binding response (% of control) was 95% (inactive). In the case of `CCOC(=O)C1Nc2ccc(C(F)(F)F)cc2C2C=CCC12` (centres undefined) it was 98% (inactive); in that of `CCc1nnc(NC(=O)CCN(c2ccc(C)cc2)S(=O)(=O)c2ccccc2)s1`, 108% (inactive).

In the case of `CC(=O)Nc1ccc(NC(=O)COc2ccc(-c3ccccc3)cc2)cc1`, the binding response (% of control) is 97% (inactive).

As for `CCn1cc(CN2CCC(n3nccc3NC(=O)CCCc3ccccc3)CC2)c(C)n1`, the binding response (% of control) is 108% (inactive).

In the case of `Cc1ccc2c(c1)C1CN(C)CCC1N2C(=O)c1ccccc1NS(=O)(=O)c1ccc(F)cc1C` (centres undefined), the binding response (% of control) was 98% (inactive). The figure for `O=C(OCc1cc2ccccc2[nH]c1=O)c1cccnc1` is 109% (inactive); for `O=[N+]([O-])c1ccccc1NCc1ccccc1Cl` it is 66% (inactive); for `CCn1cc(C(=O)NCC(=O)NC(C)(C)CO)c(=O)c2cc3c(cc21)OCO3` it is 101% (inactive). The figure for `CN(C)CCCNC(=S)N1CCC(c2nc3ccccc3[nH]2)CC1` is 116% (inactive); for `COc1ccc(NC(=O)Cn2nnc(C(=O)NCCc3ccc(OC)c(OC)c3)c2N)cc1` it is 2% [inhibitor] (active). In the case of `C=Cn1cc[n+](CC(=O)c2ccc(OC)c(OC)c2)c1` it was 96% (inactive). Consider `O=C(N/N=C/c1cccc(O)c1)c1cc2c(ccc3ccccc32)o1`, for which the binding response (% of control) is 97% (inactive). In the case of `CCc1cccc(CC)c1NC(=S)NCc1ccc2[nH]c(C)cc2c1` it was 102% (inactive); in that of `COc1ccc(-c2ccc(CNCCCN3CCOCC3)o2)cc1Cl`, 106% (inactive). Consider `Cc1c(CCOC(=O)CC23CC4CC(CC(C)(C4)C2)C3)sc[n+]1Cc1ccc([N+](=O)[O-])cc1`, for which the binding response (% of control) was 172% (active).

In the case of `COc1ccc(-c2c(NC(=O)c3ccco3)oc3ccc(Cl)cc3c2=O)cc1`, the binding response (% of control) is 104% (inactive). The figure for `Cc1ccc(C)c(OCc2cc(C(=O)N3CCN(c4cnccn4)CC3)no2)c1` is 93% (inactive); for `Cc1cccc(NC(=O)Nc2cccc(Oc3c(F)c(F)c(F)c(F)c3F)c2)c1` it is 235% (active). The figure for `O=C(COc1ccc([N+](=O)[O-])cc1)Nc1cccc(C(=O)Nc2ccccc2C(=O)O)c1` is 94% (inactive); for `COc1ccc(N2CCN(C3CCCCC3NS(=O)(=O)c3ccccc3)CC2)cc1` (centres undefined) it is 105% (inactive). The figure for `CCC(C)Sc1nc2c(c(=O)[nH]c(=O)n2C)n1CC(O)COc1cccc2ccccc12` (centres undefined) is 107% (inactive). Regarding `O=C(NC1CC1)C1=C[C@H](c2coc3ccccc3c2=O)C[C@H](OCCCCO)O1`, the binding response (% of control) was 108% (inactive). The figure for `COCCNc1cc(-c2ccccc2)nc2cc(-c3cccc(F)c3)nn12` is 118% (inactive); for `CC1CC(C)CN(S(=O)(=O)c2cccc3nonc23)C1` (centres undefined) it is 109% (inactive); for `COc1cc(/C=C2\SC(=S)N(Nc3ncc(C(F)(F)F)cc3Cl)C2=O)cc(OC)c1OC` it is 61% [inhibitor] (active). Turning to `O=C(NCCc1ccc(Cl)cc1Cl)c1cc([N+](=O)[O-])c[nH]c1=O`, the binding response (% of control) is 96% (inactive). The figure for `COC(=O)c1c(NC(=O)COC(=O)[C@@H](NS(=O)(=O)c2ccccc2)C(C)C)sc2c1CCC2` is 1% [inhibitor] (active).

Turning to `CC1(C)S[C@@H]2[C@H](NC(=O)COc3ccccc3)C(=O)N2C1C(=O)OCc1ccccc1` (some centres undefined), the binding response (% of control) was 93% (inactive). The figure for `CCc1ccccc1NC(=O)c1ccc2snnc2c1` is 100% (inactive); for `COc1ccc(CNC(=O)C2CCN(S(=O)(=O)N3CCOCC3)CC2)cc1` it is 100% (inactive). The figure for `COC(=O)c1[nH]c2ccccc2c1NC(=O)CN1CCCc2ccccc21` is -2% (active); for `COCCCNC(=S)N1CCN(c2nc(-c3cccc(OC)c3)cs2)CC1` it is 95% (inactive); for `COc1ccc(Cn2c(=S)[nH]c3cc(C(=O)NCCCN4CCOCC4)ccc3c2=O)cc1` it is 115% (inactive). The figure for `CCOC(=O)/C(C#N)=C/c1ccc(OCC(=O)Nc2ccccc2)c(OC)c1` is 37% [inhibitor] (active); for `Cn1c(SCC(=O)N2CCCC2)nnc1-c1ccc2c(c1)OCO2` it is 105% (inactive); for `Clc1cccc(N=C2NN=C(c3ccc4c(c3)OCCO4)CS2)c1` it is 97% (inactive). For the compound `O=C(Cc1csc(Nc2nc(=S)[nH]c3ccccc23)n1)NCCCN1CCN(c2cccc(Cl)c2)CC1`, the binding response (% of control) is 150% (active). The figure for `COc1ccc(Nc2ncc(F)c(N3CCOCC3)n2)cc1` is 78% (inactive); for `CCOc1ccc(NC(=O)NNC(=O)c2ccc(Cl)cc2Cl)cc1` it is 96% (inactive); for `CCOc1ccccc1C1CC(c2cccc(NS(C)(=O)=O)c2)=NN1C(=O)c1ccccc1` (centres undefined) it is 100% (inactive). The figure for `CCCC[C@@H]1CN=C(N)N1CCc1cccc(F)c1` is 107% (inactive); for `O=C(c1ccc(F)cc1)n1c(=S)nc2ccccn21` it is 80% (inactive); for `Cc1c(-c2ccccc2)cn2c1-c1ccc(C)n1CC2` it is 55% [inhibitor] (active). As for `Cc1c(C)c2ccc(OCC(=O)N3CCN(c4cccc(Cl)c4)CC3)cc2oc1=O`, the binding response (% of control) is 92% (inactive).

For the compound `CC(C)OCCCNC(=O)C1CC(=O)N(C2CCCCCCC2)C1` (centres undefined), the binding response (% of control) was 100% (inactive). The figure for `COc1ccc(C)cc1Nc1n[n+](-c2ccccc2)c(-c2cccc(Cl)c2Cl)s1` is 120% (inactive). In the case of `O=C(NCCCN1CCN(c2ccc(F)cc2)CC1)Nc1ccc([N+](=O)[O-])cc1` it was 140% (active); in that of `CCc1ccc2nc(N(CCCN(C)C)C(=O)c3ccc4c(c3)OCCO4)sc2c1`, 116% (inactive). The figure for `CC1(c2nnc(-c3ccncc3)o2)CC(c2cccnc2)=NO1` (centres undefined) is 105% (inactive); for `Cc1ccc2c(c1)N(CC(=O)NCCCN1CCCCC1)C(=O)c1cccnc1O2` it is 106% (inactive). Turning to `O=C(CSc1nc2nccnc2c(=O)n1Cc1cccs1)Nc1ccccc1F`, the binding response (% of control) is 90% (inactive). In the case of `CCCOc1ccc(C(=O)C(CCC(CNCC)C(=O)c2ccc(OCCC)cc2)CNCC)cc1` (centres undefined) it was 188% (active); in that of `Cc1cc2oc3ccc(NCCC4CCCN4C)cc3c(=O)c2cc1C` (centres undefined), 135% (inactive). In the case of `O=C(O)C(c1ccccc1)N1C(=O)/C(=C\c2ccc(-c3cccc(Cl)c3)o2)SC1=S` (centres undefined) it was 85% (inactive); in that of `COc1ccc(C(=O)NC(=S)N2CCNC(=O)C2CC(=O)OC(C)C)cc1` (centres undefined), 107% (inactive); in that of `CN(CC(=O)Nc1cccc(F)c1)CC(=O)Nc1cccc([N+](=O)[O-])c1`, 691% (active). The figure for `CCOC(=O)c1c(-c2ccc(-c3ccccc3)cc2)csc1NC(=O)CCC(=O)O` is 97% (inactive); for `O=C(CCN1CCc2ccccc2C(O)(c2ccccc2)C1)c1ccc2c(c1)OCCO2` (centres undefined) it is 103% (inactive); for `CCCNC(=O)NCc1ccc(N2CCCC2=O)cc1` it is 98% (inactive). Regarding `Cc1c(NC(=O)Nc2cccc([N+](=O)[O-])c2)c(=O)n(-c2ccccc2)n1C`, the binding response (% of control) is 103% (inactive).

`O=C(Cn1cnc([N+](=O)[O-])n1)NCCc1ccccc1`: the binding response (% of control) is 100% (inactive). In the case of `COc1ccc(CNC(=O)C2CCN(S(C)(=O)=O)CC2)cc1` it was 42% [inhibitor] (active). The figure for `Cc1cccc(OCC(=O)NCCCNC(=O)c2ccccn2)c1` is 98% (inactive); for `Cc1ccc(-n2ncc3c2CC(C)(C)CC3NC(=O)Cc2c(C)noc2C)cc1` (centres undefined) it is 100% (inactive). Take `O=C(COC(=O)c1ccc(N2CCCC2=O)cc1)c1ccc(OC(F)F)cc1`: the binding response (% of control) is 0% [inhibitor] (active). For the compound `O=C(N/N=C\c1cc2c(cc1Cl)OCO2)c1ccc(Br)s1`, the binding response (% of control) was 103% (inactive). The figure for `COc1ccccc1N1CCN(c2nc(C)cc(=O)[nH]2)CC1` is 107% (inactive); for `CCn1c(SCc2ccccc2)nc2cc(OC)c(OC)cc2c1=O` it is 105% (inactive). The figure for `COC(=O)C(C)n1cnc2c(nnn2-c2ccc(F)cc2)c1=O` (centres undefined) is 94% (inactive); for `CC(=O)NCCC(=O)Nc1nc(-c2ccc3c(c2)OCCO3)cs1` it is 109% (inactive). In the case of `O=C(CCn1c(=O)[nH]c2ccccc2c1=O)NCCCN1CCN(c2cccc(Cl)c2)CC1` it was 108% (inactive); in that of `C#CCOCCOCCOCCNc1nc(N2CCN(C(=O)[C@H](CCC(=O)O)n3cc(C(N)CO)nn3)CC2)nc(N2CCN(C(=O)[C@H](Cc3ccc(O)cc3)n3cc(C(N)[C@H](C)CC)nn3)CC2)n1` (some centres undefined), 108% (inactive). As to `C/C(=N\NC(=O)C1(C)CC1(Br)Br)c1ccc(C)cc1C` (centres undefined), the binding response (% of control) was 98% (inactive). `O=C(O)C1CCN(c2ccc([N+](=O)[O-])cc2[N+](=O)[O-])CC1`: the binding response (% of control) was 46% [inhibitor] (active). In the case of `CCCOc1ccc(Cl)cc1Nc1nc(NCCO)nc(N2CCCC2)n1` it was 112% (inactive).

For the origin of these results see PubChem BioAssay AID1531 (NMMLSC, 2009).
